According to PMC5540273 (PLoS ONE, 2017):

How the values were obtained:
Conditions in all cases: concentration: 1 μM, replicates: in singlicate; n = 1
CSK = test system: CSK
CSNK1A1L = test system: CSNK1A1L
CSNK1A1 = test system: CSNK1A1
CSNK1D = test system: CSNK1D
CSNK1E = test system: CSNK1E
CSNK1G1 = test system: CSNK1G1
CSNK1G2 = test system: CSNK1G2
CSNK1G3 = test system: CSNK1G3
CSNK2A1 = test system: CSNK2A1
CSNK2A2 = test system: CSNK2A2
CTK = test system: T1, CTK
T1 construct: gene MATK

DAPK1 = test system: DAPK1
DAPK2 = test system: DAPK2
DAPK3 = test system: DAPK3
DCAMKL1 = test system: T2, DCAMKL1
T2 construct: gene DCLK1

DCAMKL2 = test system: T3, DCAMKL2
T3 construct: gene DCLK2

DCAMKL3 = test system: T4, DCAMKL3
T4 construct: gene DCLK3

DDR1 = test system: DDR1
DDR2 = test system: DDR2
DLK = test system: T5, DLK
T5 construct: gene MAP3K12
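Further: KINOMEscan kinase panel screen.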

Row | Compound | %Inh (CSK) [%] | %Inh (CSNK1A1L) [%] | %Inh (CSNK1A1) [%] | %Inh (CSNK1D) [%] | %Inh (CSNK1E) [%] | %Inh (CSNK1G1) [%] | %Inh (CSNK1G2) [%] | %Inh (CSNK1G3) [%] | %Inh (CSNK2A1) [%] | %Inh (CSNK2A2) [%] | %Inh (CTK) [%] | %Inh (DAPK1) [%] | %Inh (DAPK2) [%] | %Inh (DAPK3) [%] | %Inh (DCAMKL1) [%] | %Inh (DCAMKL2) [%] | %Inh (DCAMKL3) [%] | %Inh (DDR1) [%] | %Inh (DDR2) [%] | %Inh (DLK) [%]
1 | CCn1c(-c2c(N)noc2C)nc2cnccc21 [SB-737856] | 0 | 18 | 0 | 13 | 11 | 8 | 0 | 9 | 0 | 0 | 14 | 0 | 0 | 0 | 5 | 30 | 0 | 0 | 0 | 41
2 | Nc1nccc(-c2c(-c3ccc(F)cc3)ncn2C2CCN(Cc3ccccc3)CC2)n1 [SB-219980] | 0 | 49 | 95.1 | 94.1 | 99.4 | 0 | 0 | 0 | 0 | 6 | 11 | 0 | 0 | 0 | 0 | 0 | 13 | 86 | 74 | 0
3 | CS(=O)(=O)CCNCc1nc(-c2ccc3ncnc(Nc4ccc(OCc5ccccc5)c(Cl)c4)c3c2)cs1.Cl [GW582764] | 0 | 9 | 0 | 10 | 15 | 0 | 0 | 13 | 0 | 0 | 0 | 0 | 0 | 0 | 13 | 0 | 6 | 99.8 | 40 | 50
4 | COC(=O)c1cccc(NC(=O)NC2CCN(c3ccnc(Nc4ccc(F)cc4)n3)C2)c1 (stereo not shown) [GSK1379725] | 0 | 3 | 0 | 21 | 7 | 0 | 0 | 9 | 0 | 0 | 0 | 0 | 0 | 0 | 0 | 0 | 12 | 0 | 0 | 0
5 | COc1ccc(CSc2nnc(-c3ccc4ncsc4c3)o2)cc1C(F)(F)F | 0 | 0 | 0 | 0 | 0 | 0 | 0 | 0 | 0 | 2 | 5 | 10 | 4 | 0 | 9 | 0 | 0 | 14 | 12 | 0
